# Compounds without any hit were thinned out: in the full panel of roughly 83,000, 20% have a hit.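 Method: cells in 96-well plates; compound added at one concentration; 48 h incubation; percent growth measured; values under 10 scored active.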 Unmarked numbers belong to inactive results. The source made the active and inactive calls.
# Test system: HL-60(TB) leukemia
# Test: NCI-60 one-dose screen, 48 h (100 = growth as untreated, 0 = no growth, -100 = all killed)
# Conditions: 10 µM unless noted
row,SMILES,growth
1,O=C1NC(=O)C(c2ccccc2)(c2ccccc2)N1Cc1cn(-c2c3ccccc3nc3ccccc23)nn1,73.3%
2,CC(C)(C)c1ccc(S(=O)(=O)Oc2ccc(NC(=O)C3CCCCC3)cc2)cc1,59.3%
3,[O-][n+]1c2ccccc2[n+]([O-])c2c3ccccc3[nH]c21,100%
4,Nc1c(Br)cc2c(c1Br)Cc1cc(Cl)ccc1-2,100%
5,COc1cc2c3c(n(C4CCN(C)CC4)c(=O)c2cc1OC)-c1cc2c(cc1C3=O)OCO2,95%
6,Cc1c(C(=O)Nc2ccccc2F)sc2c(=O)[nH]cnc12,83.2%
7,O=c1[nH][n+](-c2ccc(Cl)cc2)no1,24.9%
8,COCCOC(C)C(/C=N/NC(N)=S)=N/NC(N)=S (stereo not given),81.6%
9,CCCCCCCC(C)NCCO (stereo not given),101%
10,O=C(/C=C/C12c3ccccc3C(c3ccccc31)C1C(=O)NC(=O)C12)c1ccc(F)cc1 (stereo not given),-19.5% (active)
11,Cc1c(Cl)cccc1NC(=O)c1sc2nc3c(cc2c1N)C(=O)CCC3,-1.76% (active)
12,Cc1ccc(NC(=S)/N=c2/n(-c3ccccc3)nc3n2CCN3C2=NCCN2)cc1,156%
13,c1cc(OCCCCCOc2cccc(-c3nc4ccccc4[nH]3)c2)cc(-c2nc3ccccc3[nH]2)c1,-32.2% (active)
14,COc1cc2c(cc1OCCCCN1CCN(C(=S)SCCC(C#N)(c3ccccc3)c3ccccc3)CC1)N=C[C@@H]1CCCN1C2=O,-40.8% (active)
15,C=C1C(=O)O[C@H]2[C@H]1CC/C(C=Nc1c(N)cc(C(F)(F)F)cc1Br)=C\CC[C@@]1(C)O[C@@H]21,-13.1% (active)
16,O=C1Nc2ccccc2/C1=C/c1cn(CC(O)Cn2cc(/C=C3\C(=O)Nc4ccccc43)c3ccccc32)c2ccccc12 (stereo not given),-10.2% (active)
17,N=C(N)c1ccc(-c2ccc(-c3cc(Cl)cc(Cl)c3)s2)cc1,-57.6% (active)
18,CCOc1ccncc1[N+](=O)[O-],103%
19,CCCC(O)Cn1ncc(C(=O)OCC)c1NC(=O)NCc1cccc(F)c1 (stereo not given),59.2%
20,O=C(N=C1C(=O)C2(CCCCC2)C2(N=C(c3ccccc3)OC2=O)C12CCCCC2)c1ccccc1 (stereo not given),71.8%

row,SMILES,growth
1,CNC(=O)c1cccc(Cn2nc(C)c(NC(=O)c3ccc(COc4ccc(C(F)(F)F)cc4C)cc3)c2C)c1,47.1%
2,C#CCOc1ccc2ncnc(Nc3ccc(NC(=O)C=C)cc3)c2c1,-52.5% (active)
3,O=C1c2cc3c(cc2-c2c1c1ccc(F)cc1c(=O)n2CCCN1CCOCC1)OCO3,13.7%
4,C=CCN=C1NC(=O)/C(=C/c2cc(C(C)(C)C)c(O)c(C(C)(C)C)c2)S1,54.3%
5,COc1cc(O)c2c(=O)c3c(CC=C(C)C)cc(OC)c(O)c3oc2c1,-15.9% (active)
6,N#CN1CC[C@H](C(=O)Nc2ncc(-c3ccccc3)s2)C1,-23.2% (active)
7,CCN1C(=O)/C(=c2\sc3n(c2=O)C2C(NN=3)N(CC)C(=O)N2CC)c2ccccc21 (stereo not given),-29.3% (active)
8,Cn1c(NCCc2ccc(O)c(O)c2)nc2c1c(=O)n(Cc1ccc(Cl)c(Cl)c1)c(=O)n2C,14.8%
9,c1ccc(CSc2nnc3c4c5c(sc4nc(-c4cccnc4)n23)CCCCCC5)cc1,4% (active)
10,CC1=CC(=O)C=CC1=Nc1ccc(N(C)C)cc1,-1.75% (active)
11,CCn1cc(C(=O)O)c(=O)c2cc(F)c(N3CCN(CC(=O)Nc4ccccc4)C(C)C3)c(F)c21 (stereo not given),104%
12,CC1=Nc2cnc(Nc3ccc(N4CCCCC4)cc3)nc2Nc2ccccc21,28.1%
13,Cc1nn(-c2nc3ccccc3[nH]2)c2c1C(c1ccc3c(c1)OCO3)CC(=O)N2 (stereo not given),-24.3% (active)
14,COc1cc2c(cc1-c1c(C)noc1C)ncc1nc(C3CCCCC3)n(C3CCC(OC(F)F)CC3)c12 (stereo not given),-25.1% (active)
15,COc1ccc(C(=O)N2NC(=O)/C(=C/c3cn(-c4ccccc4)nc3-c3ccccc3)N=C2c2ccccc2)cc1,103%
16,COc1ccc(-c2cc(-c3ccc(Cl)cc3)nc(SCCCC(=O)NO)n2)cc1,-22.9% (active)
17,Cc1ccc(-n2nc(C(C)(C)C)cc2NC(=O)NCc2cc(F)ccc2Oc2ccc3c(cnn3CCO)c2)cc1,-1.84% (active)
18,NC(=O)c1ccc(N=C(N)N=C(N)N)cc1,98.7%
19,O=C(CCl)Nc1ccc(Cc2ccc(NC(=O)CCl)cc2)cc1,-18.3% (active)
20,NC(=O)OCCO,106%
